Here are results for five compounds from PubChem BioAssay AID1441 (NMMLSC, 2008).

Screen size: about 220,000 compounds; about 830 (0.38%) were called active. This is one part of a sample in which actives are shown more often than they occur. A number with no mark means an inactive call. How the calls were made is not given here.

Sequence of Regulator of G-protein signaling 16 (Homo sapiens) + Guanine nucleotide-binding protein G(o) subunit alpha (Homo sapiens) (O15492 whole entry, looked up): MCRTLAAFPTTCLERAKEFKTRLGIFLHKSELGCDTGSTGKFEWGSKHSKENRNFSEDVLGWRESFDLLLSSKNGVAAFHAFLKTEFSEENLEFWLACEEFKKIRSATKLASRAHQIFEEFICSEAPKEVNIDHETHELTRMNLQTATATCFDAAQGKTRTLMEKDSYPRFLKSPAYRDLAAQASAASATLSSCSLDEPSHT
Sequence of Regulator of G-protein signaling 16 (Homo sapiens) + Guanine nucleotide-binding protein G(o) subunit alpha (Homo sapiens) (P09471 whole entry, looked up): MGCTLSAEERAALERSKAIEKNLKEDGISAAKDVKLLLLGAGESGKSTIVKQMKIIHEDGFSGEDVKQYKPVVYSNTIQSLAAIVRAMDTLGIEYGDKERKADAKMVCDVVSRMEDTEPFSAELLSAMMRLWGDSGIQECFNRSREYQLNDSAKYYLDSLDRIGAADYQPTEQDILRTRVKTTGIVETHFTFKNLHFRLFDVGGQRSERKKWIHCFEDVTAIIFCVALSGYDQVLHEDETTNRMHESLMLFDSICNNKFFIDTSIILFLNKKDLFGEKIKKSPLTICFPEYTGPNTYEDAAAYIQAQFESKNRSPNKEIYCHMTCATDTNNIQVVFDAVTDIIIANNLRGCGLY

This experiment has as its target Regulator of G-protein signaling 16 (Homo sapiens) + Guanine nucleotide-binding protein G(o) subunit alpha (Homo sapiens) (UniProt O15492+P09471). As to the kind of experiment: RGS16-Galphao interaction inhibitors and enhancers – biochemical, human proteins, multiplexed bead flow cytometry, primary screen (AID 1441).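 Further: Galphao activated by GDP with aluminum fluoride before binding.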 The following applies: bead-based flow cytometry RGS16-Galphao binding, fluorescence; at 10 µM; actives lie on both sides. For orientation: Flow cytometry measures light scatter and fluorescence of single cells or particles in a stream.
Turning to `CC(C)N(CC#CCC1(O)c2ccccc2-c2ccccc21)C(C)C`, the binding response (% of control) is 180% [activator] (active).

As for `O=[N+]([O-])c1ccc(C2C3C(c4ccccc4)=NC4(CCCCC4)N32)cc1` (stereo not given), the binding response (% of control) was 100%.

For `COc1ccc(CN2C(=O)NC(=O)/C(=C\c3ccc(OC)c(OC)c3OC)C2=O)cc1`, the binding response (% of control) was 97.6%.

Take `CCOC(=O)c1c(-c2ccccc2)oc2ccc(OC(=O)N(C)C)cc12`: the binding response (% of control) is 116%.

As to `CCOC(=O)C1(Cc2ccc(Cl)cc2)CCN(C(C)CCn2cccn2)CC1` (stereo not given), the binding response (% of control) is 102%.
